PfHsp90 yeast 2: reduces growth (ATP signal) of yeast expressing P. falciparum Hsp90 | S. cerevisiae expressing PfHsp90, BacTiter-Glo ATP, 48 h; yeast lacking PDR1 and PDR3 efflux regulators | inhibition, % at 9.4 µM | 0.32% of 310,000 active;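 active = every replicate shows inhibition above about 80%, whatever the replicate mean, limit read from the data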;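 note: 0% = DMSO neutral controls and 100% = 20 µM radicicol positive controls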
tim10-1 inh: growth inhibitors of tim10-1 mutant yeast; S. cerevisiae tim10-1 ts strain growth, BacTiter-Glo, 24 h; inhibition, % at 20 µM; 2.2% of 330,000 active;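 active = inhibition of at least 40%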;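 note: mutant grown at 25 °C; 0% = DMSO wells with yeast and 100% = wells holding no yeast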
tim23-1 inh: tim23-1 yeast growth inhibition; inhibition, % at 20 µM; S. cerevisiae tim23-1 growth, BacTiter-Glo luminescence, 24 h; 1.3% of 330,000 active;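 active = growth inhibition of the mutant yeast at or above 50%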;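 note: temperature-sensitive mutant grown at 25 °C; plate controls were DMSO-treated mutant yeast for no effect and medium wells lacking yeast for full effect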
SUMO Mot1 rescue: blocks SUMOylation pathway, rescuing yeast Mot1-301 growth; S. cerevisiae Mot1-301 growth rescue, ATP luminescence, 38.5C; percent above DMSO median, 100 means doubled; growth rescue, % at 18.8 µM; 1% of 320,000 active;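 active = every valid replicate shows activation above 250% relative to neutral control wells; inactive = the rest, any valid replicate at or below 250%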;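 note: OY570 slx delta 5 strain wells were the positive control but not used for scaling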
TIM10 inh: TIM10 yeast growth inhibition; inhibition, % at 10 µM; 1.4% of 330,000 active; S. cerevisiae TIM10 strain growth, BacTiter-Glo luminescence, 24 h;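 active = inhibition of 40% or more at the single tested concentration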;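 note: wild-type TIM10 isogenic control strain grown at permissive 25 °C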
tim10-1 confirm: confirmation of tim10-1 mutant yeast growth inhibitors. shares compounds with tim10-1 inh. S. cerevisiae tim10-1 ts strain growth, BacTiter-Glo, 24 h. inhibition, % at 20 µM. 56% of 7,400 active;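 active = inhibition of yeast growth at or above a set limit in either of two repeat tests at 20 µM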;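 note: tim10-1 mutant grown at permissive 25 °C to find synthetic lethal compounds; 0% = DMSO yeast wells and 100% = medium wells without yeast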
tim10 confirm: confirmation of TIM10 yeast growth inhibitors. inhibition, % at 10 µM. 63% of 4,600 active. S. cerevisiae tim10 strain growth, BacTiter-Glo luminescence, 24 h. AID 463215. shares compounds with TIM10 inh;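 active = inhibition of yeast growth at or above a set limit in either of two replicates at 10 µM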;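 note: this counterscreen used the strain with wild-type TIM10; 0% = yeast with DMSO and 100% = medium wells lacking yeast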
tim23-1 confirm: confirmation of tim23-1 mutant yeast growth inhibitors. shares compounds with tim23-1 inh. S. cerevisiae tim23-1 growth, BacTiter-Glo luminescence, 24 h. inhibition, % at 20 µM. 83% of 4,400 active. AID 463218;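 active = inhibition above about 39% in either of two replicate wells at 20 µM, limit read from the data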;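 note: temperature-sensitive tim23-1 mutant grown at 25 °C; 0% = DMSO wells with yeast and 100% = medium wells without yeast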
Numbers without * were called inactive; . = no result shown. Hits are enriched below; roughly 4.4% of the tested compounds scored in any of these assays.

SMILES	PfHsp90 yeast 2	tim10-1 inh	tim23-1 inh	SUMO Mot1 rescue	TIM10 inh	tim10-1 confirm	tim10 confirm	tim23-1 confirm
O=C(NC(=S)NC(CO)c1ccccc1)c1ccc(F)cc1 (centres undefined)	10.3	5.5	10.7	287.3	5.0	.	.	.
Cc1cccc(N=Cc2cc(Br)cc(Cl)c2O)c1	-56.0	50.3*	72.7*	96.6	32.5	16.2	.	83.6*
CCOc1ccccc1N(C)C(=O)c1sc2ncn(CC(=O)N3CCCCC3C)c(=O)c2c1C (centres undefined)	33.0	18.9	3.8	309.2	-3.9	.	.	.
CC(C)(C)OC(=O)N[C@@H](Cc1ccccc1)C(=O)NCC1CCC(C(=O)N[C@@H](CC(=O)O)C(=O)O)CC1 (some centres undefined)	-2.7	29.1	17.9	288.0	-1.9	.	.	.
Oc1ccccc1/C=N/n1c(COc2ccccc2)n[nH]c1=S	-5.8	36.8	41.9	25.2	13.1	.	.	.
FC(F)(F)c1nnc(-c2ccccc2)nc1Sc1ccc(Cl)cc1	-6.6	50.6*	62.3*	-2.2	31.1	48.9*	.	46.8*
CC1Cc2ccccc2N1C(=S)NC(=O)c1cccc(Br)c1 (centres undefined)	-164.6	44.4*	52.1*	.	59.0*	32.1*	5.2	58.1*
Cc1ccc(C(=O)/C=C/c2ccc(-c3ccc(C)cc3)o2)cc1	-107.6	63.5*	60.1*	-27.0	57.3*	63.6*	65.7*	76.3*
N#C/C(=C\c1ccccn1)c1nc2ccccc2s1	-5.7	82.6*	64.9*	-0.4	77.9*	87.1*	82.0*	33.9
CCOC(=O)CNc1c(-c2ccccc2)nc2ccc(Cl)cn12	73.4	40.4*	51.3*	-6.4	40.3*	32.8*	2.5	51.0*
CC(C)(C)C(=O)Nc1nnc(SCC(=O)NC2CC2)s1	-14.1	-17.7	-1.5	-3.5	0.8	.	.	.
CC(=O)Nc1cccc(C(=O)OCC(=O)NNC(=O)c2cccs2)c1	.	-8.0	-10.2	-18.0	-4.4	.	.	.
C/C(=N/NC(=O)c1ccccn1)c1ccc(O)cc1	-2.9	-3.7	0.2	128.7	-2.8	.	.	.
CC12CCC(=O)N1C(C(=O)Nc1cccc3ccccc13)CS2 (centres undefined)	4.9	14.3	20.4	-8.6	28.0	.	.	.
CC(=O)COC(=O)c1cc(-c2ccc(C)cc2)nc2ccccc12	-1.0	36.7	24.8	-14.8	34.8	.	.	.
CC1CN(c2nc3c(c(=O)n(Cc4ccc(Cl)c(Cl)c4)c(=O)n3C)n2C)CC(C)O1 (centres undefined)	-39.7	48.8*	38.6	1.3	45.2*	43.5*	33.4*	.
CCOC(=O)Cc1csc(NC(=S)NC(=O)CC(C)C)n1	-28.8	50.4*	55.1*	9.0	42.3*	47.2*	39.1*	55.5*
COc1cccc(NC(=O)CN(C)C(=O)CN2C(=O)c3ccc([N+](=O)[O-])cc3C2=O)c1	.	10.1	14.9	1.0	7.1	.	.	.
CCCCOc1ccc(C(=O)NCC(=O)N2CCN(C(=O)c3ccco3)CC2)cc1	-5.6	13.4	14.4	.	2.9	.	.	.
CCCCN(C1CCS(=O)(=O)C1)S(=O)(=O)c1ccc(OC)c(OC)c1 (centres undefined)	-5.7	-8.3	-8.1	-7.7	1.7	.	.	.
N/C(=N\OC(=O)C12CC3CC(CC(C3)C1)C2)c1ccccn1	-9.3	61.9*	51.4*	63.3	41.3*	44.3*	-15.5	48.9*
N/C(=N\OC(=O)Nc1ccccc1)c1cccc(C(F)(F)F)c1	-4.6	53.6*	63.7*	4.0	14.2	41.1*	.	49.1*
Cc1ccc(C(=O)/C=C/c2cc(Br)cc(Br)c2O)o1	-5.0	52.7*	65.0*	-21.4	38.1	50.0*	.	66.4*
Cc1ccc(S/C=C\C(=O)c2ccccc2)cc1	6.0	49.2*	57.6*	3.7	43.8*	46.0*	55.1*	62.0*
CC(C)(C)C(=O)c1sc2nc(-c3cccs3)cc(C(F)(F)F)c2c1N	-20.9	38.3	32.5	9.2	6.6	.	.	.
SMILES	PfHsp90 yeast 2	tim10-1 inh	tim23-1 inh	SUMO Mot1 rescue	TIM10 inh	tim10-1 confirm	tim10 confirm	tim23-1 confirm
N#C/C(=C\c1ccccc1)C(=O)N(c1ccccn1)C1CCCCC1	-73.8	48.6*	71.3*	467.4	57.6*	69.6*	67.2*	58.4*
CNC(=O)c1nnsc1S(=O)c1ccc(Cl)cc1 (centres undefined)	-19.6	70.1*	51.6*	.	76.5*	67.8*	73.3*	50.8*
C=C1CCN([C@@H](Cc2ccccc2)C(=O)NCc2ccc(Cl)cc2)S(=O)(=O)c2ccccc21	.	29.0	31.6	-5.7	12.8	.	.	.
O=C(Nc1ccc2nsnc2c1)c1cccs1	8.5	16.5	19.3	153.4	18.4	.	.	.
CCOC(=O)C1=C(CC)Nc2ccccc2N=C1NC(=O)Nc1ccc(Cl)c(Cl)c1	103.7*	78.6*	76.1*	8.5	69.8*	71.1*	-25.4	71.8*
O=C(N/N=C/c1cccc2ccccc12)C(=O)N1CCCC1	-4.5	0.6	-3.6	129.2	-4.6	.	.	.
Cc1cc(C)c(OCC(=O)OCC(=O)NCCC2=CCCCC2)c(C)c1	-15.8	19.3	18.3	-10.3	6.7	.	.	.
CS(=O)c1nc(-c2ccc(Br)cc2)cc(-c2ccccc2)c1C#N (centres undefined)	0.4	40.8*	67.6*	2.4	20.2	45.6*	.	59.7*
Cc1c(N2C(=O)/C(=C/c3ccccc3)SC2=S)c(=O)n(-c2ccccc2)n1C	-9.2	28.3	10.4	-13.8	6.8	.	.	.
COc1cccc(NC(=O)C2CC(=O)n3cnnc3S2)c1 (centres undefined)	12.7	43.1*	60.7*	-9.7	41.0*	33.0*	11.5	58.8*
c1csc(-c2csc3nc(CN4CCOCC4)nc(NCc4ccc5c(c4)OCO5)c23)c1	-2.0	46.5*	54.0*	1.7	46.7*	37.8*	38.5*	50.6*
S=c1[nH]nc(C2CCCCC2)n1/N=C/c1ccccc1Cl	-37.8	57.7*	64.0*	-2.0	27.4	28.7*	.	60.8*
Cc1ccc2c(c1)c1n[nH]c(=S)nc1n2CCc1ccccc1	-1.3	46.4*	27.6	165.7	40.8*	-0.1	38.4*	.
Cc1cccc(-c2nc(=S)c3c(n2Cc2ccco2)CCCC3)c1	.	27.9	10.4	-19.8	20.2	.	.	.
N#Cc1cccc(S(=O)(=O)N2CCN(c3ccnc4cc(Cl)ccc34)CC2)c1	-10.5	21.6	28.1	7.1	15.2	.	.	.
CCc1ccc(OCC(=O)N2CC(C(N)=O)Oc3ccccc32)cc1 (centres undefined)	33.5	5.4	5.5	-3.5	13.2	.	.	.
Cc1c(N2C(=O)/C(=C/C3CC=CCC3)SC2=S)c(=O)n(-c2ccccc2)n1C (centres undefined)	.	47.6*	51.3*	-30.0	39.5	34.6*	.	47.0*
C#CCOCCOCCOCCNc1nc(N2CCN(C(=O)CCCCCCCCCCNC(=O)[C@H](CCCCN)n3cc(C)nn3)CC2)nc(N2CCN(C(=O)CCCCCCCCCCNC(=O)[C@H](CCCN=C(N)N)n3cc(C[C@@H](C)CC)nn3)CC2)n1	.	40.1*	50.5*	-15.0	9.0	13.3	.	63.8*
O=C(NO)c1ccc(C(=O)N(C2CCCCC2)C2CCCCC2)cc1	.	52.9*	64.4*	-15.9	51.4*	40.6*	39.5*	71.1*
N/C(=N/OC(=O)c1ccc(Cl)cc1)c1ncc([N+](=O)[O-])s1	-4.5	20.8	49.0	91.4	6.3	.	.	.

Screening results (PubChem BioAssay)
